Data taken from PubChem BioAssay (NCATS).
Records with an inconclusive call do not appear. Calls of active or inactive are those of the source. Unless noted, the call rests on the fitted dose curve; in most records, active means well fitted curve in either direction with a large enough effect (not every such curve was filed as active); inconclusive means small, poorly fitted or top-dose-only effect, or another doubt; inactive means flat fitted curve, though single readings scatter.

Columns and labels:
[1] = target: Lysosomal acid glucosylceramidase (Homo sapiens) (UniProt P04062); assay: Glucocerebrosidase-p2 (AID 348; in the data active means potency below about 10 µM; further: potency means the concentration at half of the fitted maximal effect); settings: purified GBA, blue fluorogenic substrate, 40 min
Chain of Lysosomal acid glucosylceramidase (Homo sapiens) (P04062 whole entry, looked up): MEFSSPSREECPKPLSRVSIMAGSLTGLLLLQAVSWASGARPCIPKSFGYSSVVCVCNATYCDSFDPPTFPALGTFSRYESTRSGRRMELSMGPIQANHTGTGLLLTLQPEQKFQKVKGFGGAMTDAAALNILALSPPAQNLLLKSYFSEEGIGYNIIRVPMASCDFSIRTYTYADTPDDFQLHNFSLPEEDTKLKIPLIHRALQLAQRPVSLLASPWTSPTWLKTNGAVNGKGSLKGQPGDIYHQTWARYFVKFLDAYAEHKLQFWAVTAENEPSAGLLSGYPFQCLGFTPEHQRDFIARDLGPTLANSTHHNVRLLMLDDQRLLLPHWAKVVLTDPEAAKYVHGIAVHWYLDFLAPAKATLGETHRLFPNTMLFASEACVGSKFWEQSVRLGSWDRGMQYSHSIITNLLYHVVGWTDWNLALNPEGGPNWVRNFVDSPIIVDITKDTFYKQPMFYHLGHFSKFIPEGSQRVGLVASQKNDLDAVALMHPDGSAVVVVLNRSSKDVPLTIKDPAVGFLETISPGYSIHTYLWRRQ
Method in brief: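 Normal human glucocerebrosidase (0.2 nM) with blue fluorogenic substrate (80 uM final) in citrate/phosphate pH 5.9 with 10mM sodium taurocholate, 0.01% tween-20; 40 min RT, NaOH/glycine stop; fluorescence Ex 365/Em 440; AC50 from a titration from 0.6 nM upwards.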

[2] = AP1 Signaling Pathway (AID 357); settings: ME-180 AP-1-bla reporter, EGF-induced, beta-lactamase ratio, 5 h; at 7.69 µM (top of the series) unless noted;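 further: ME-180 reporter cells stimulated with EGF at its EC50 level; on the % scale 0 is the no-effect control and ±100 the full control effect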
Method in brief: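 A ratiometric CCF4 readout (405 nm excitation; 460 and 530 nm emission) quantified AP-1-driven beta-lactamase in ME-180 cells after 5 h with compound and EC50 EGF; AC50 values were derived for activators and inhibitors.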

[3] = target: Cytochrome P450 1A2 (Homo sapiens) (UniProt P05177); assay: p450-cyp1a2 (AID 410; calls by dose curve; further: potency means the concentration at half of the fitted maximal effect;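 on activity change, negative = inhibition: -100% = full effect of reference inhibitor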); settings: recombinant CYP1A2, luciferin-ME demethylation, luminescence; series mostly up to 57 µM
Chain of Cytochrome P450 1A2 (Homo sapiens) (P05177 whole entry, looked up): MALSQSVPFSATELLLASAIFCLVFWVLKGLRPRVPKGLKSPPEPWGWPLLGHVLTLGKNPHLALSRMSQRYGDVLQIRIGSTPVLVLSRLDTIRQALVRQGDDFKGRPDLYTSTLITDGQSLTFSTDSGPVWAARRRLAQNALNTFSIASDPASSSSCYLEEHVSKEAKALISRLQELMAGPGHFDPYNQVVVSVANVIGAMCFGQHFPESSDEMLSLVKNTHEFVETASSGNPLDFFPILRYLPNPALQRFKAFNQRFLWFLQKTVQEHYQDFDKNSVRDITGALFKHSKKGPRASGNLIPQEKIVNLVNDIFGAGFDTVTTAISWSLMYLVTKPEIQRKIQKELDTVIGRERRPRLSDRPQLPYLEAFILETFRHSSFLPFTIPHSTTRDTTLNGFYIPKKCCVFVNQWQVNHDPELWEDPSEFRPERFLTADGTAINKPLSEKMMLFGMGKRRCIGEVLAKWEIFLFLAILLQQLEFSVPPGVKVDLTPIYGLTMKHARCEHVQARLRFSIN
Method in brief: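 20nM CYP1A2, 100uM Luciferin-ME (=Km), 100mM KPO4; cpd 10 min RT; +NADPH regen, 60 min RT; stop/detect 20 min; luminescence. Normalized to furafylline 57 uM = full inhibition.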

[4] = NFAT Signaling Pathway (AID 444); settings: Jurkat NFAT-bla M1, carbachol, beta-lactamase ratio, 5 h; at 7.69 µM (top of the series) unless noted;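 further: carbachol stimulus at about its EC50 of 1 µM final; on the % scale 0 is the no-effect control and ±100 the full control effect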
Method in brief: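 Jurkat cells carrying an NFAT-driven β-lactamase reporter and co-transfected muscarinic M1 receptor were treated with compound plus carbachol (1 uM final, an EC50 level) for 5 h at 37 °C. CCF4 loading followed for 1 h at RT; 460/530 nm ratio gave %activity.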

[5] = Stat Signaling Pathway (AID 446); settings: ME-180 (cervical carcinoma) SIE beta-lactamase reporter, IL-6 stimulated, 5 h; at 7.69 µM (top of the series) unless noted;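 further: ME-180 cervical cancer cells given 40 pM IL-6 alongside compound; SIE-controlled beta-lactamase reporter measured as 460/530 nm FRET emission ratio; on the % scale 0 is the no-effect control and ±100 the full control effect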
Method in brief: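 Overnight-plated ME-180 cells bearing a STAT Inducible Element beta-lactamase reporter; 5 h co-exposure to compound and 40 pM IL-6; values normalized to 300 pM IL-6 and 125 nM JAK inhibitor controls.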

[6] = target: Glucocorticoid receptor (Homo sapiens) (UniProt P04150); assay: GR-EFC Redistribution (AID 451; calls by dose curve; further: potency means the concentration at half of the fitted maximal effect); settings: CHO-K1 GR-EFC translocation, beta-gal luminescence, 2 h
Chain of Glucocorticoid receptor (Homo sapiens) (P04150 whole entry, looked up, the tested form may be a part): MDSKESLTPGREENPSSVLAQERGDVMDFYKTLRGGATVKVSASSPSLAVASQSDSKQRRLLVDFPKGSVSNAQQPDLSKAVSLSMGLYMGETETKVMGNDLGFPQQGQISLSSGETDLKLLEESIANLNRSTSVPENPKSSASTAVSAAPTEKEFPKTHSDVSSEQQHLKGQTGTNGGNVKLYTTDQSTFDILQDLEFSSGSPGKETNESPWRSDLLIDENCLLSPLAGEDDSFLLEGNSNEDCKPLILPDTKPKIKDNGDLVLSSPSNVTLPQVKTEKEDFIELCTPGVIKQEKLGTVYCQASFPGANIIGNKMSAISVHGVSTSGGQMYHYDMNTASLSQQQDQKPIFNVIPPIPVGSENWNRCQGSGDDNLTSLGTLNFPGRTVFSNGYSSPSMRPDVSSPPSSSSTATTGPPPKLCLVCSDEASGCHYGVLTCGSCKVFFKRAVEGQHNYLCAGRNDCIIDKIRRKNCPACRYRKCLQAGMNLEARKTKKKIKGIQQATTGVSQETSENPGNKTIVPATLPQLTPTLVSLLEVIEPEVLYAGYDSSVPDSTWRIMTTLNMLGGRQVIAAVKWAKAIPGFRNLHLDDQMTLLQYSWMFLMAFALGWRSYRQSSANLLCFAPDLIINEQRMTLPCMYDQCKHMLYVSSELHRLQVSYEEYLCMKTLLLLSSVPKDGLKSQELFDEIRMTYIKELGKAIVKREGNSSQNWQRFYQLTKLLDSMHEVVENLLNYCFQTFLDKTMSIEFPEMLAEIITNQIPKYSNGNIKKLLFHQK
Method in brief: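 CHO-K1 cells stably expressing nuclear-localized β-gal enzyme acceptor and GR fused C-terminally to the enzyme donor fragment; ligand-driven nuclear translocation restores β-gal by complementation. Compounds titrated up to 46 uM final, 2 h at 37 °C; luminescence read.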

[7] = target: Mitogen-activated protein kinase 10 (Mus musculus) (UniProt Q61831); assay: JNK3 AlphaScreen Assay (AID 530); settings: JNK3 lysate, c-Jun phosphorylation; series mostly up to 57.1 µM;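 further: kinase came from lysate of stimulated human HepG2 cells; signal reports phosphorylation of biotinylated GST-cJun 1-79 at Ser73 with 10 µM ATP; on the % scale 0 is the no-effect control and ±100 the full control effect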
Method in brief: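 Biotinylated GST-cJun(1-79) served as substrate for JNK3 in HepG2 lysates stimulated with IL-1beta and TNF-alpha. ATP was 10 uM final, pH 7.6. Ser73 phosphorylation was quantified by AlphaScreen (680 nm excitation).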

[8] = target: 3',5'-cyclic-AMP phosphodiesterase 4B (Homo sapiens) (UniProt Q07343); assay: qHTS Assay for Inhibitors of PDE-IV (AID 607; active means well fitted activation curve with a large enough effect in the main read-out, with a control signal flat, not every such curve was filed as active; further: % of control where 0% means no effect); settings: HEK293 ACTOne CNG channel cells, membrane potential fluorescence; series mostly up to 22.9 µM
Chain of 3',5'-cyclic-AMP phosphodiesterase 4B (Homo sapiens) (Q07343 whole entry, looked up): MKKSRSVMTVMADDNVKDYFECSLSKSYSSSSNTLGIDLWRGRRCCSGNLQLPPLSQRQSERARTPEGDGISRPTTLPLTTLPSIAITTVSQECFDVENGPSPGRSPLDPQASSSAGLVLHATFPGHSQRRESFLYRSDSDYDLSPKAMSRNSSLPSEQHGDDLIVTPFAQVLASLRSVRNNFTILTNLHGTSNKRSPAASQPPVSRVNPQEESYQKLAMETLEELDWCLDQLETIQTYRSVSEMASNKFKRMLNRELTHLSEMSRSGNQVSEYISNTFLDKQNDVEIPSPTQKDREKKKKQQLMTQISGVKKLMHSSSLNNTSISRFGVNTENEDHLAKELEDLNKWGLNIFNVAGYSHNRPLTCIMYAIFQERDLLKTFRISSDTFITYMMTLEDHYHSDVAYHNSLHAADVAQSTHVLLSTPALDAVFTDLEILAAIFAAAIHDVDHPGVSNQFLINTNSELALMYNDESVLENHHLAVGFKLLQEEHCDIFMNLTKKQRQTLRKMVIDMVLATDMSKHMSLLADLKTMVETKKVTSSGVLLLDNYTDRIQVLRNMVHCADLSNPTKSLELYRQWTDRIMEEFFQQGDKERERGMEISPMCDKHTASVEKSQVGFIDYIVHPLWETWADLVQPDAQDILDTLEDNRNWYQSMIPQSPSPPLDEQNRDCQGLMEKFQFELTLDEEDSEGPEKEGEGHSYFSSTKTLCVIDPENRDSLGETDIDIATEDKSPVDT
Method in brief: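 Live HEK293 cells with a modified cyclic nucleotide-gated (CNG) channel report intracellular cAMP via membrane-potential dye fluorescence (ex 535/em 590 nm). Endogenous PDE-IV was targeted. Compounds were tested at up to 22.9 uM final; RO 20-1724 100 uM served as control.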

[9] = qHTS Assay for Lipid Storage Modulators (AID 1519; calls by dose curve); settings: Drosophila S3 cells, BODIPY lipid droplet/cell ratio, laser cytometry, cells loaded with oleic acid; for activity change, negative = inhibition: at 57.5 µM (top of the series)
Method in brief: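 Cells seeded at 5,000 per well were treated with compounds over a concentration series and loaded with oleic acid (400 uM, as added). Lipid droplet fluorescence (488 nm excitation, 500-530 nm channel) was read by laser-scanning cytometry and normalized to 20 uM Triacsin C.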

[10] = Primary qHTS for small molecule stabilizers of the endoplasmic reticulum resident proteome: Secreted ER Calcium Modulated Protein (SERCaMP) assay (AID 1508630; active means well fitted inhibition curve with a large enough effect; further: on the % scale 0 is the no-effect control and ±100 the full control effect); settings: SH-SY5Y GLuc-SERCaMP (Gaussia luciferase released on ER calcium loss) secretion, thapsigargin, luminescence; series mostly up to 38.4 µM
Method in brief: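 The SH-SY5Y reporter protocol was run at 3 concentrations up to 38.3 uM (primary) or 11 concentrations (follow-up): 16 h compound, 100 nM thapsigargin for 4 h, then extracellular luciferase luminescence.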

[11] = target: Cytochrome P450 2C9 (Homo sapiens) (UniProt P11712); assay: qHTS Assay for Inhibitors and Substrates of Cytochrome P450 2C9 (AID 883; active means well fitted inhibition curve with a large enough effect; further: on the % scale 0 is the no-effect control and ±100 the full control effect; nearly all actives have a fitted effect of over 60% in size); settings: recombinant CYP2C9, luciferin-H luminescence, 60 min; series mostly up to 57.1 µM
Chain of Cytochrome P450 2C9 (Homo sapiens) (P11712 whole entry, looked up): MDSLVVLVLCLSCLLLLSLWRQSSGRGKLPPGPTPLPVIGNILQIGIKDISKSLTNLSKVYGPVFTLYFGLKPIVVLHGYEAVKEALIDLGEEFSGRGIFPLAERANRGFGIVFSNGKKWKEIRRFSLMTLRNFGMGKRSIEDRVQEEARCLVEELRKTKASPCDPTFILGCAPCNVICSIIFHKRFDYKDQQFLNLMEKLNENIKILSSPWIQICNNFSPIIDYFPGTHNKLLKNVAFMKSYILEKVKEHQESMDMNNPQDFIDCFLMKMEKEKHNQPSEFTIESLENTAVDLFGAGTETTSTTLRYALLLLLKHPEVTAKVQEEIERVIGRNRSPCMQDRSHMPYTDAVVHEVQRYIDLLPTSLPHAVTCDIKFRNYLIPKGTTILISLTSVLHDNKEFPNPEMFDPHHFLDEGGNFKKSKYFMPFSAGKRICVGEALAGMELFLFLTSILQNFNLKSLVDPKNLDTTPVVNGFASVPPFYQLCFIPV
Method in brief: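 Human CYP2C9 (10nM) hydroxylated Luciferin-H (100uM, at its KM) to luciferin in 25mM KPO4. Compound was preincubated 10 min at 37C, then NADPH regeneration started a 60 min reaction at 37C. Luminescence was read after detection reagent, normalized to 57uM sulphaphenazole.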

[12] = target: Cytochrome P450 3A4 (Homo sapiens) (UniProt P08684); assay: qHTS Assay for Inhibitors and Substrates of Cytochrome P450 3A4 (AID 884; active means well fitted inhibition curve with a large enough effect; further: potency means the concentration at half of the fitted maximal effect; nearly all actives have a fitted effect of over 50% in size); settings: recombinant CYP3A4, Luciferin-PPXE luminescence; series mostly up to 57.1 µM
Chain of Cytochrome P450 3A4 (Homo sapiens) (P08684 whole entry, looked up): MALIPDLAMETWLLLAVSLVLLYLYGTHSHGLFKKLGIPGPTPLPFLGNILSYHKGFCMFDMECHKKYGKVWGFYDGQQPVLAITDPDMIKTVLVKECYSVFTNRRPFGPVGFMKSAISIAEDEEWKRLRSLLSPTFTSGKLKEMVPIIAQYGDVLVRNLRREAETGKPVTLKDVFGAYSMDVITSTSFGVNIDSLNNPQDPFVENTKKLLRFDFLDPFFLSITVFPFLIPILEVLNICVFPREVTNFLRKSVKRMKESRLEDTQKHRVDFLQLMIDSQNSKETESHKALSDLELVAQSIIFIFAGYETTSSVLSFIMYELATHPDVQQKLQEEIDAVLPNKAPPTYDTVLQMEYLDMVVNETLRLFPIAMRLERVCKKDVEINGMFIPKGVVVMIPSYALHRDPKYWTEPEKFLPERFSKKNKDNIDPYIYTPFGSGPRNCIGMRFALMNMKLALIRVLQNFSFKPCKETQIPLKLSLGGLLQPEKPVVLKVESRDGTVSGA
Method in brief: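 Luminescent readout of luciferin produced by CYP3A4 (20 nM) dealkylation of Luciferin-PPXE, 25 uM (its KM). NADPH-driven reaction ran 60 min at RT after 10 min compound preincubation; data scaled to 57 uM ketoconazole as 100% inhibition.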

[13] = target: Cytochrome P450 2D6 (Homo sapiens) (UniProt P10635); assay: qHTS Assay for Inhibitors and Substrates of Cytochrome P450 2D6 (AID 891; active means well fitted inhibition curve with a large enough effect;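 further: luciferin methyl ether substrate demethylated by CYP2D6 with NADPH regeneration; on the % scale 0 is the no-effect control and ±100 the full control effect; nearly all actives have a fitted effect of over 60% in size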); settings: recombinant CYP2D6, luciferin-ME EGE luminescence; series mostly up to 57.1 µM
Chain of Cytochrome P450 2D6 (Homo sapiens) (P10635 whole entry, looked up): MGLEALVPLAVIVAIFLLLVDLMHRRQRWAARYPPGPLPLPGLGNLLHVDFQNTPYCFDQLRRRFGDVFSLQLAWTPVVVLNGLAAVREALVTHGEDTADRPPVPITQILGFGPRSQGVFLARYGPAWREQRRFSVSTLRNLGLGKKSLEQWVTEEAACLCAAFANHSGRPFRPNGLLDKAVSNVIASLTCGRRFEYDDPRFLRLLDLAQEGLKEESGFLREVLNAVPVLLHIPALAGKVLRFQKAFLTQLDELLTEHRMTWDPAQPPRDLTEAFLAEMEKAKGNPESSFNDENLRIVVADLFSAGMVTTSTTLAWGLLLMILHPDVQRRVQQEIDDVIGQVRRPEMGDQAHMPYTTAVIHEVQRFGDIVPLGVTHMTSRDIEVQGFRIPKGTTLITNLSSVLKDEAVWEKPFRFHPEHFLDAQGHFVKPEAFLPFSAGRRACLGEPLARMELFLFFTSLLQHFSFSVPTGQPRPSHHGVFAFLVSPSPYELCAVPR
Method in brief: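 Luminescent read-out of luciferin formed by 5 nM human CYP2D6 demethylating 30 uM Luciferin-ME EGE (Km level) over 60 min at room temperature after NADPH regeneration addition. Data normalized to full inhibition by 1.43 uM quinidine.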

[14] = measured here: cell count channel max response
[15] = measured here: lipid channel max response

| SMILES | Potency [1] | activity change, negative = inhibition [2] | Potency [3] | activity change, negative = inhibition [4] | activity, negative = inhibition [5] | Potency [6] | outcome [7] | Potency [8] | activity change, negative = inhibition [9] | max response [9, 14] [%] | max response [9, 15] [%] | Potency [10] | Potency [11] | Potency [12] | Potency [13] |
| --- | --- | --- | --- | --- | --- | --- | --- | --- | --- | --- | --- | --- | --- | --- | --- |
| Cc1noc(C)c1C(=O)N1CCC2(CC1)CN(c1ccccc1)C2 | > 11.4 µM (inactive) | -19.3% (inactive) | inactive | 3.6% (inactive) | -19% (inactive) | > 46 µM (inactive) | inactive | inactive | 4.6% (inactive) | -4.97 | 1.75 | inactive | – | – | – |
| CC(=O)N1CCC2(CC1)CN(c1ccncc1)C2 | > 11.4 µM (inactive) | -4.3% (inactive) | inactive | 0.609% (inactive) | 0.403% (inactive) | > 46 µM (inactive) | inactive | inactive | 2.66% (inactive) | 11.6 | 16.2 | inactive | inactive | – | – |
| O=C(Nc1ccccc1)N1CCC2(CC1)CCN(C(=O)c1csnn1)CC2 | > 11.4 µM (inactive) | -1.74% (inactive) | inactive | 11.2% (inactive) | -9.72% (inactive) | > 46 µM (inactive) | inactive | inactive | 4.48% (inactive) | 16.6 | 23.2 | inactive | – | – | – |
| COCC(=O)N1CCC2(CC1)CN(C(=O)Nc1cccc(C#N)c1)C2 | > 11.4 µM (inactive) | 12.3% (inactive) | inactive | 9.29% (inactive) | 11.7% (inactive) | > 46 µM (inactive) | inactive | inactive | 1.93% (inactive) | 8.59 | 11 | inactive | – | – | – |
| COCC(=O)N1CCC2(CC1)CN(C(=O)Nc1cccc(F)c1)C2 | > 11.4 µM (inactive) | -27.6% (inactive) | inactive | 9.78% (inactive) | -2.66% (inactive) | > 46 µM (inactive) | inactive | inactive | 8.39% (inactive) | 17.5 | 29 | inactive | – | – | – |
| CS(=O)(=O)N1CCC2(CCN(c3ccccc3)CC2)CC1 | > 11.4 µM (inactive) | 0.201% (inactive) | inactive | -7.56% (inactive) | -0.282% (inactive) | > 46 µM (inactive) | inactive | inactive | 5.49% (inactive) | 20.7 | 29.9 | inactive | inactive | – | – |
| O=C(c1ccncc1)N1CCC[C@@]2(CCN(c3ncccn3)C2)C1 | > 11.4 µM (inactive) | 2.24% (inactive) | inactive | 20.3% (inactive) | 1.34% (inactive) | > 46 µM (inactive) | inactive | inactive | 3.78% (inactive) | 21.2 | 24.4 | inactive | – | – | – |
| COC(=O)N1CCC2(CCN(C(=O)NC(C)C)CC2)CC1 | > 11.4 µM (inactive) | -1.37% (inactive) | 20 µM (active) | -29.8% (inactive) | -1.69% (inactive) | > 46 µM (inactive) | inactive | inactive | 2.86% (inactive) | 7.58 | 13.7 | inactive | – | – | – |
| CS(=O)(=O)N1CCC2(CCN(c3cccc(-c4ccccc4)c3)CC2)CC1 | > 11.4 µM (inactive) | -1.25% (inactive) | inactive | 10.1% (inactive) | -21% (inactive) | > 46 µM (inactive) | inactive | inactive | -1.6% (inactive) | 19.1 | 18.7 | inactive | inactive | – | – |
| CC(=O)N1CCC2(CCCN(c3ccccn3)C2)CC1 | > 11.4 µM (inactive) | 4.59% (inactive) | inactive | 3.45% (inactive) | -5.49% (inactive) | > 46 µM (inactive) | inactive | inactive | 5.15% (inactive) | 19.4 | 28 | inactive | – | – | – |
| CC(=O)N1CCC[C@@]2(CCN(c3ncccn3)C2)C1 | > 11.4 µM (inactive) | 2.25% (inactive) | inactive | 13.2% (inactive) | -10.4% (inactive) | > 46 µM (inactive) | inactive | inactive | 2.8% (inactive) | 18.6 | 25.4 | inactive | – | – | – |
| COC(=O)N1CCC[C@@]2(CCN(c3ccncc3)C2)C1 | > 11.4 µM (inactive) | -7.07% (inactive) | inactive | -14.4% (inactive) | -2.36% (inactive) | > 46 µM (inactive) | inactive | inactive | 4.92% (inactive) | 18.5 | 26.2 | inactive | inactive | 3.98 µM (active) | inactive |
| O=S(=O)(c1ccccc1)N1CCC2(CC1)CN(c1ncccn1)C2 | > 11.4 µM (inactive) | -2.52% (inactive) | inactive | 26.7% (inactive) | -1.43% (inactive) | > 46 µM (inactive) | inactive | inactive | 4.75% (inactive) | 14.7 | 20.8 | inactive | – | – | – |
| CN1CCC2(CC1)CCN(C(=O)c1cc(C(F)(F)F)cc(C(F)(F)F)c1)CC2 | > 11.4 µM (inactive) | -8.71% (inactive) | inactive | -5.98% (inactive) | -2.34% (inactive) | > 46 µM (inactive) | inactive | inactive | 1.93% (inactive) | -7.21 | -4.06 | inactive | – | – | – |
